# Shown are actives, neighbours in structure and some others; about 1.9% of the full set was active somewhere.
# sEH activator: soluble epoxide hydrolase (human) activation; actives 0.04% (n = 91,000); purified human sEH enzymatic activity, activator screen; activation, % at 2 µM; in the data active means activation above about 37%
# Target sequence (P34913 whole entry, looked up): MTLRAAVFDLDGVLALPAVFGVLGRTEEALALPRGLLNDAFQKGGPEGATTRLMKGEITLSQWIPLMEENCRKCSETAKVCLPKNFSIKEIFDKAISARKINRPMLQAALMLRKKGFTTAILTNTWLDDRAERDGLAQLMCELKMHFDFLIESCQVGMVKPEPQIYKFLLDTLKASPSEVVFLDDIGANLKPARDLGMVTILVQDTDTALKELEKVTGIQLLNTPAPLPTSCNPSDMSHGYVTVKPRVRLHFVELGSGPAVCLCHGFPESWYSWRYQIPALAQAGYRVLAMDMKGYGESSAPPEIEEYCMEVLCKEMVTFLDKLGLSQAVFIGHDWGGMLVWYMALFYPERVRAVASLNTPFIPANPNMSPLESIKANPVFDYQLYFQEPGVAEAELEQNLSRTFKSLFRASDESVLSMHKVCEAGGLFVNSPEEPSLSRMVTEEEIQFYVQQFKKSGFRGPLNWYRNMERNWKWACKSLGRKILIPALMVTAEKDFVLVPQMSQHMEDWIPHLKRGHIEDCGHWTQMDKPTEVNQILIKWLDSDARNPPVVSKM
# sEH inh: blocks human soluble epoxide hydrolase activity; P34913; recombinant human sEH enzymatic activity assay; inhibition, % at 2 µM; actives 0.34% (n = 91,000); AID 707; in the data active means inhibition above about 80%
# Calb biofilm kill: kills Candida albicans biofilms. C. albicans biofilm + clotrimazole, Alamar Blue. inhibition, % at 6 µM. actives 0.14% (n = 85,000);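 active means inhibition above 20%; inactive means inhibition below 20%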;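 further: preformed 24 hr biofilms exposed to compound for 48 hr; 0% = biofilm without compound and 100% = blank killed by clotrimazole plus chlorhexidine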
# F-actin modifier: modifiers of cytoskeleton assembly; HUVEC TNFa F-actin phalloidin imaging, high content; AID 836; inhibition, % at 2 µM; actives 0.18% (n = 91,000);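 active means inhibition above the batch mean plus 3 SD and confirmed as a hit by visual image inspection, cut at about 30% in these data, passing the limit was not always enough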
# Measles CPE: protection of cells from measles virus; Measles virus-infected cells, CPE protection, absorbance; protection (pct of control), % at 4 µM; actives 1.5% (n = 140,000); AID 841; in the data active means protection mostly above about 24%, no sharp cut-off; inactive means mostly below about 26%
# Active calls of the source: *; nt = not tested or not shown.
SMILES,sEH activator,sEH inh,Calb biofilm kill,F-actin modifier,Measles CPE
CC(C)c1ccccc1OCC(=O)NCC(c1cccs1)N1CCOCC1 (stereo unspecified),8,-9,-4,-28,29*
C/C(=N\OCC(=O)NC12CC3CC(CC(C3)C1)C2)c1cc2ccccc2o1,nt,nt,nt,nt,19*
COc1ccc(/C(=C/c2ccc(OC(F)F)c(OC)c2)C(=O)O)cc1OC,nt,nt,nt,nt,60*
O=C(NC(=S)Nc1ccccc1)c1ccc(-c2ccccc2)cc1,nt,nt,nt,nt,6
Cc1cccc(NC(=O)CSc2ccc(C(N)=O)cc2[N+](=O)[O-])c1C,nt,nt,nt,nt,16
Cc1ccc(-c2nc(C3CCCN(S(=O)(=O)c4ccc(C(C)(C)C)cc4)C3)no2)cc1 (stereo unspecified),12,-10,nt,8,11
COc1ccc(N2CCN(C(=O)c3ccc(NS(=O)(=O)c4cccc(F)c4)cc3)CC2)cc1,6,-3,3,1,19*
O=C(NC1CCS(=O)(=O)C1)C12CC3CC(CC(C3)C1)C2 (stereo unspecified),-17,15,nt,2,23
CCN(CCNC(=O)C1CCN(Cc2nc(-c3ccc(Cl)cc3)oc2C)CC1)c1ccccc1,-83,84*,6,57,nt
COc1cccc(N=c2oc3ccc(OC)cc3cc2-c2nc3ccccc3[nH]2)c1,6,-4,nt,-6,47*
CCOC(=O)CSc1nc2cc(C(=O)N3CCCC3)ccc2c(=O)n1Cc1ccccc1,6,-6,6,8,25*
Cc1nn(C2CCS(=O)(=O)C2)c(Cl)c1/C=C/C(=O)OCC(=O)c1c[nH]c2ccccc12 (stereo unspecified),nt,nt,nt,nt,4
COc1cc(/C=N/OCC(=O)NC23CC4CC(CC(C4)C2)C3)ccc1OCc1ccccc1,nt,nt,nt,nt,49*
O=C(/C=C/c1ccccc1)N/C(=C/c1ccccc1)C(=O)N1CCCCC1,11,-13,nt,17,47*
Cn1cccc1C(=O)OCC(=O)Nc1cc(C(C)(C)C)nn1-c1ccccc1,2,0,-2,72*,22
COc1cccc(C(C#N)N2CCCCC2)c1O (stereo unspecified),4,-6,0,48*,18
COc1ccc(CCNC(=O)CN2CCCc3ccccc32)cc1OC,7,-6,-6,-18,45*
COc1ccc([N+](=O)[O-])cc1NC(=O)C(C)c1ccccc1 (stereo unspecified),nt,nt,nt,nt,29
O=C(CSc1ccc2nnc(-c3cccs3)n2n1)N1CCOCC1,nt,nt,8,nt,nt
CNC(=O)c1nn(-c2ccc(C)cc2)ccc1=O,5,-3,nt,-7,43*
Cc1cc(NS(=O)(=O)c2ccc(Nc3nc(-c4sc(NC(=O)c5ccccc5)nc4C)cs3)cc2)no1,-94,94*,4,nt,4
COC(=O)CN(c1ccc(F)cc1)S(=O)(=O)c1ccc2c(c1)OCCO2,3,-4,7,96*,10
Cc1cc(C)c(NC(=O)/C(=C/c2ccccc2)c2ccccc2)c(C)c1,nt,nt,nt,nt,13
O=C(Cc1ccccc1)NCc1ccc2c(c1)OCO2,5,-6,5,-1,6
CC(C)(C)C1=Nn2c(nnc2-c2ccccn2)SC1,-7,7,9,2,23
SMILES,sEH activator,sEH inh,Calb biofilm kill,F-actin modifier,Measles CPE
O=C(COc1ccc(Cl)cc1)Nc1nc(-c2cccs2)cs1,nt,nt,-3,nt,16
C=CCn1c(C)cc(C(=O)COC(=O)CNC(=O)c2ccccc2)c1C,nt,nt,nt,nt,26*
C#CCn1c(S(=O)(=O)Cc2ccc(F)cc2)nc(-c2ccccc2)c1-c1ccccc1,10,-12,nt,8,52*
Cc1ccc(NC(=O)CCn2nc([N+](=O)[O-])cc2C)nc1,nt,nt,nt,nt,6
O=C(CCc1nc2ccccc2c(=O)[nH]1)Nc1ccc(Cl)c(Cl)c1,nt,nt,nt,nt,31*
Cc1cc(C(=O)Cn2nnc3ccccc3c2=O)c(C)n1-c1ccccc1F,-16,18,5,8,97*
Cc1nc2ccccc2nc(C)c1=NOCc1ccccc1Cl,nt,nt,nt,nt,9
c1ccc2c(c1)CC(N1CCCCC1)c1ccccc1N2 (stereo unspecified),nt,nt,7,nt,42*
c1cc2c(cnc3cscc32)s1,nt,nt,nt,nt,34*
CC12C(=O)N(Cc3ccco3)C(=O)C1C1c3ccccc3C2c2ccccc21 (stereo unspecified),-31,32,4,16,13
O=C(N[C@@H](Cc1ccccc1)C(=O)NC1CCCCC1)c1ccco1,-50,49,nt,-17,1
Cc1cc2nc(-c3ccc(SCC(=O)N4CCN(C(=O)c5ccco5)CC4)nc3)[nH]c2cc1C,-81,81*,5,7,2
O=C(C1CCN(Cc2ccc(F)cc2)CC1)N(CCc1ccccc1)Cc1ccccc1,nt,nt,nt,nt,4
CCOc1ccc(C(=O)N2CCCC2)cc1OC,3,-3,5,12,33*
COc1ccc(OC)c(/C=N/NC(=O)c2csc3ccccc23)c1,-84,84*,nt,13,0
O=C(Nc1ccc(Cc2ccncc2)cc1)C1CC1,-12,10,-2,-3,3
CCOC(=O)c1c(C)n(C)c2ccc(OC(=O)c3ccoc3)cc12,nt,nt,nt,-5,39*
CC(C)Cn1c(-c2ccc(Cl)cc2)cnc1SCC(=O)N1CCOCC1,nt,nt,-4,10,95*
CCCCn1c(NC(=O)c2ccccc2Cl)c(C#N)c2nc3ccccc3nc21,-5,2,-6,-8,6
COc1ccc(N2CCN(Cc3nc4ccccc4n3C)CC2)cc1,nt,nt,nt,nt,37*
COc1cc(/C(C)=N/NC(=S)NC(C)C)cc(OC)c1OC,nt,nt,nt,nt,12
CN(C(=O)c1ccno1)c1nnc(-c2ccccn2)s1,8,-7,20*,-8,9
S=c1sc(SCCOc2ccccc2)nn1-c1ccccc1,nt,nt,nt,nt,93*
O=C(C(c1ccccc1)c1ccccc1)N1CCC(c2nc(-c3ccccc3Cl)no2)CC1,7,-7,5,25,37*
COc1ccc(N2CCN(c3nc4ccccc4n3CC(=O)c3ccccc3)CC2)cc1,nt,nt,-2,nt,7
SMILES,sEH activator,sEH inh,Calb biofilm kill,F-actin modifier,Measles CPE
CCC1(C)CC(c2csc(N)n2)CCO1 (stereo unspecified),-8,13,6,13,65*
COc1ccccc1N1CCN(Cc2cccs2)CC1,14,-13,9,5,96*
CC(C)OCCCNC(=O)CCSc1ccc(Cl)cc1,-15,15,9,2,11
Cc1ccc(-c2nnc(-c3ccccc3)o2)cc1,6,-6,6,-9,10
CCN(CC)C(=O)CC(c1ccc(F)cc1)c1ccc(OC)cc1 (stereo unspecified),nt,nt,nt,nt,8
O=C(COc1ccc(-n2cnnn2)cc1)NCCc1ccc(F)cc1,nt,nt,-5,-32,8
Nc1ccc(-n2nnnc2CN2CCOCC2)cc1,nt,nt,nt,nt,43*
O=C(Nc1ccc2c(c1)OCO2)c1ccc(Cl)s1,-25,27,1,2,54*
COC(=O)c1nc(NC(=O)C(C)(C)C)n[nH]1,-10,10,nt,-9,36*
COc1cc(S(=O)(=O)Nc2cccc(C)c2)ccc1NC(=O)c1ccncc1,nt,nt,nt,nt,12
COC(=O)CSc1nnc(Cc2cc(=O)[nH]c(=O)[nH]2)n1-c1cccc(OC)c1,1,-3,-2,8,23
Cc1sc2nc(NCCO)[nH]c(=O)c2c1C,nt,nt,5,10,2

# Screening data deposited in PubChem by several laboratories.
